# Data taken from PubChem BioAssay AID489012 (National Center for Advancing Translational Sciences (NCATS), 2010).
# Results filed as inconclusive are left out. A number with no mark means an inactive call. The source made the active and inactive calls. The call rests on the fitted dose curve; in most records, active means well fitted activation curve with a large enough effect; inconclusive means small, poorly fitted or top-dose-only effect; inactive means no such curve, though single readings can be large or run the other way.
# Molecular target: Relaxin receptor 1 (Homo sapiens) (UniProt Q9HBX9)
# Sequence (Q9HBX9 whole entry, looked up): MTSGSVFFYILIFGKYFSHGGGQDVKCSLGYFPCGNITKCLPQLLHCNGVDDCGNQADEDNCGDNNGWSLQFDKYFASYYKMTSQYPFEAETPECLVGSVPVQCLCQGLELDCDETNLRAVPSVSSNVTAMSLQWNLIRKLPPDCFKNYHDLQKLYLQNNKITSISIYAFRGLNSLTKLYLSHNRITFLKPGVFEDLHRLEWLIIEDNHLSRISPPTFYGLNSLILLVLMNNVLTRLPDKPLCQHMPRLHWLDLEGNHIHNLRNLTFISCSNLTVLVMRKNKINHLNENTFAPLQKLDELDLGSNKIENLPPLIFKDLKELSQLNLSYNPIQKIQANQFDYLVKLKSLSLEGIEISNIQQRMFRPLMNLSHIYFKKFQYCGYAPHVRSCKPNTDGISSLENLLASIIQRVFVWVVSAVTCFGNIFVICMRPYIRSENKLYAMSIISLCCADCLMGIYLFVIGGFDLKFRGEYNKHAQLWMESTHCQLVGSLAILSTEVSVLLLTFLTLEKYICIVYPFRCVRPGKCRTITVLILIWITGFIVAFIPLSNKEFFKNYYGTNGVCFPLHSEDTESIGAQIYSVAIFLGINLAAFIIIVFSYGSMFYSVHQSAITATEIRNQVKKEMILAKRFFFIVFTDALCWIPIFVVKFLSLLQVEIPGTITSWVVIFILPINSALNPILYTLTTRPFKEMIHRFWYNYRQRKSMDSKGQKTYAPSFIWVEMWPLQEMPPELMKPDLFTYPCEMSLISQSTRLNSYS
# Experiment: qHTS Assay for Agonists of the Relaxin Receptor RXFP1: RXFP1 Hit Validation; further: nearly all actives have a fitted effect of over 65% in size;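 on activation: cAMP rise lowers the TR-FRET signal in lysed cells with PDE4 inhibitor present; 0% = buffer-only basal and 100% = 29 nM porcine relaxin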
# Details: HEK293T-RXFP1 cAMP TR-FRET, 30 min; series mostly up to 115 µM; activation: at the top concentration
# Potency means the concentration at half of the fitted maximal effect.
Structure (SMILES),activation,Potency
Cc1cccc(NC(=O)c2ccccc2NC(=O)C2CCCCC2)c1C,-1.94% [at 125 µM],–
CCc1nnc(NC(=O)CSc2nc(C)nc3c2c(=O)n(C)c(=O)n3C)s1,–,17.3 µM (active)
O=C(Nc1ccccc1C(=O)N1CCCCC1)c1ccco1,3.58% [at 125 µM],–
CCn1c(=O)c2sccc2n2c(CCCC(=O)NCc3cccnc3)nnc12,28.5%,–
CCCC(=O)Nc1ncnc2c1ncn2[C@@H]1O[C@@H]2COP(=O)(O)O[C@H]2[C@H]1OC(=O)CCC,–,0.774 µM (active)
Cc1cc(NC(=O)c2ccccc2F)nc2c1c(=O)oc1ccccc12,–,17.3 µM (active)
COCCNC(=O)NC(=O)COC(=O)C12CC3CC(CC(NC(C)=O)(C3)C1)C2,2.8% [at 45 µM],–
Nc1ncnc2c1ncn2[C@@H]1O[C@H](COS(=O)(=O)O)[C@@H](O)[C@H]1O,–,6.9 µM (active)
Cc1cc2c(SCC(=O)NCC3CCCO3)ncnc2s1 (centres undefined),25.2%,–
O=C(Nc1ccccc1C(=O)N1CCNCC1)c1ccco1,-3.15% [at 125 µM],–
COC(=O)c1c(N2C(=O)CC(Sc3ncccc3C(=O)O)C2=O)sc(C)c1C (centres undefined),-8.76%,–
CCN(CC)CCCN1C=C2C(=O)C(C)(OC(=O)C3CCCC3)C(=O)C=C2C=C1c1ccsc1 (centres undefined),-3.64%,–
COc1ccccc1CNS(=O)(=O)c1cc(CN2C(=O)c3cccnc3C2=O)ccc1OC,–,30.9 µM (active)
O=C(Nc1ccccc1C(=O)NCc1ccco1)c1ccccc1,16.5% [at 125 µM],–
c1ccc(-c2nnc(-c3ccccn3)c(-c3ccccn3)n2)nc1,0.143%,–
Nc1c(Cl)cc(-c2[nH]c3cc(C(=O)NCCO)ccc3c(=O)c2O)cc1Cl,–,34.6 µM (active)
CC(C)n1cnc2c(N(C)c3cccc(Cl)c3)nc(N(CCO)CCO)nc21,-5.98%,–

Structure (SMILES),activation,Potency
Nc1ncnc2c1ncn2C1OC(CO)C(O)C1O (centres undefined),–,1.74 µM (active)
Cc1ccc(CN(C)C(=O)c2ccccc2NC(=O)c2ccccc2)o1,-3.25% [at 125 µM],–
CC(=O)CCCCn1c(=O)c2c(ncn2C)n(C)c1=O,27.5%,–
COc1cc(Cl)c(C)cc1NC(=O)c1ccc2c(c1)OCO2,-3.24% [at 45 µM],–
Cc1cccn2c(=O)c3cc(C(=O)NCCN4CCOCC4)c(=N)n(CCCN4CCOCC4)c3nc12,20.9%,–
COc1cccc(CNC(=O)c2ccc(CS(=O)Cc3ccc(C)cc3)o2)c1 (centres undefined),3.96% [at 45 µM],–
CN(C)c1ccc2nc3c(=O)[nH]c(=O)nc-3n(CC(O)C(O)C(O)CO)c2c1 (centres undefined),7.23%,–
CCOC(=O)CNC(=O)CSc1ccc2nnc(-c3cccnc3)n2n1,-30%,–
CCOC(=O)CSc1nc(=O)n2cc(C)ccc2n1,20.1%,–
N#C/C(=C\c1c(N2CCC(C(N)=O)CC2)nc2ccccn2c1=O)C(=O)NC1CCCCC1,24.3%,–
Cc1cccn2c(=O)c3cc(C(=O)NC4CCCC4)c(=N)n(CCCN4CCOCC4)c3nc12,22.6%,–
Cc1ccccc1NC(=O)CNc1ccccc1C(=O)NCc1ccco1,5.5% [at 125 µM],–
O=C(O)CCC(=O)N1CCN(c2nc(-c3ccccc3Cl)c3cc(Br)ccc3n2)CC1,28.4% [at 45 µM],–
O=C(Nc1ccccc1C(=O)NCCc1ccccc1)c1ccco1,-11.1% [at 125 µM],–
CC(C)(C)C(=O)Nc1ccccc1C(=O)NCc1ccco1,7.47% [at 125 µM],–
COC(=O)Cn1cnc2c(C#N)c3n(c2c1=O)CCCCC3,–,13.8 µM (active)
COc1ccc(CC(=O)N/N=C/c2cccnc2)cc1OC,-6.39%,–
